IL-1B inflam inh = inflammasome signaling inhibition, IL-1 beta readout; THP-1 LPS/ATP IL-1B secretion, AlphaLISA, 16 h; stronger effect = lower value; activity change, % at 57.5 µM; 360,000 tested, 4.7% active; AID 743279; in the data active = activity change below about -50%; inconclusive = mostly about -30% to -49%
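Secreted IL-1B measured by AlphaLISA bead assay after 16 h compound exposure of THP-1 cells; compounds (final up to 57.5 uM) added 1 h before LPS (250 ng/mL) and ATP (1.25 mM) stimulation; lower signal means less secretion.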
TDP1 cell CPT = growth inhibition of DT40 Tdp1-/-;hTDP1 cells with camptothecin (screen for TDP1 inhibitors); 420,000 tested, 12% active; Potency, µM (top dose mostly 46.2 µM), inactives show at the top dose activity change, negative = growth inhibition, actives largely listed as inhibitors; chicken DT40 Tdp1-/-;hTDP1 cells + 20 nM CPT, ATP luminescence, 48 h; note: potency is the fitted concentration of half-maximal effect; nearly all actives have a fitted effect of over 55% in size
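Chicken DT40 Tdp1-/- cells stably complemented with human TDP1 were seeded at 400 cells/well in medium containing 20 nM camptothecin, exposed to pin-transferred compounds, and grown at 37 °C for at least 48 hr. Viability was read as ATP luminescence.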
ALOX12 inh = ALOX12 (human) lipoxygenase inhibition; 580,000 tested, 1.1% active; Potency, µM (highest dose often 108 µM), without a hit: at the highest dose activity change, negative = inhibition, most hits filed as inhibitors; P18054; purified 12hLO, xylenol orange hydroperoxide absorbance; AID 1671190; note: potency is the fitted concentration of half-maximal effect
Target sequence (P18054 whole entry, looked up): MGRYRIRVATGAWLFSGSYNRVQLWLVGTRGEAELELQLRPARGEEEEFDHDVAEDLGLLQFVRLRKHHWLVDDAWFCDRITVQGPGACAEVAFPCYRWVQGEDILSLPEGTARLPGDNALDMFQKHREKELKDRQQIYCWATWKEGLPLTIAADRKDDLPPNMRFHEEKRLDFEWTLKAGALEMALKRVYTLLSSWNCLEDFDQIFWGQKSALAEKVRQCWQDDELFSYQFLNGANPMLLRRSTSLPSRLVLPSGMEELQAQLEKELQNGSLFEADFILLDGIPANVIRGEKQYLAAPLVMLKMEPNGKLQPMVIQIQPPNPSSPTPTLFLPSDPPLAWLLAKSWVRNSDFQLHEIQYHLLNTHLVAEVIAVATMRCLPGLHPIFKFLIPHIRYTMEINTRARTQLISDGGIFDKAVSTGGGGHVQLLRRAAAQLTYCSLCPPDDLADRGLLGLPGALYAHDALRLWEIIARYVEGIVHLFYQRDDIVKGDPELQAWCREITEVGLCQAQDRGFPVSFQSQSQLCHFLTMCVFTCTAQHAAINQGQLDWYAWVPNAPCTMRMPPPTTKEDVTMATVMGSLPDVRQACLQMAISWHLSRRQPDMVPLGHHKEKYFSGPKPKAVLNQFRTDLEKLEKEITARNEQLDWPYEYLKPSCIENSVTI
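Purified human 12hLO (150 nM final) in 25 mM Hepes, 0.01% Triton X-100, pH 7.0 was preincubated 15 min at room temperature with compound. Then 40 uM arachidonic acid was added, 30 min. Hydroperoxide was read by Fe-XO absorbance ratio 573/405 nm.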
HT1080 IDH1KD tx = HT-1080 IDH1 knockdown cell toxicity (counter line) | Potency, µM (highest dose often 46.1 µM), for inactives: at the top dose activity, negative = toxicity, usual class: cytotoxic | HT-1080 IDH1 knockdown viability, ATP luminescence, 48 h | AID 686971 | 360,000 tested, 2% active;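 note: potency is the fitted concentration of half-maximal effect; 0% = DMSO wells and -100% = cell-free medium wells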
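Assay cells: HT-1080 with IDH1 knockdown, 750 per well, RPMI/5% FBS. Exposure: 48 h at 37 °C following 2 h pre-incubation. Read: CellTiter-Glo luminescence; fitted concentration-response, curve class assigned.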
HT1080NT lethal = kills 2HG-producing HT-1080-NT fibrosarcoma cells; 360,000 tested, 1.6% active; HT-1080-NT fibrosarcoma viability, CellTiter-Glo ATP luminescence, 48 h; Potency, µM (top dose mostly 46.1 µM), for the others: at the highest dose activity, negative = less viability, hits mostly cytotoxic; AID 686970;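 note: NT is the 2HG producing partner of a matched IDH1 knockdown line; potency is the fitted concentration of half-maximal effect; 0% = DMSO-treated cells and -100% = media-only wells without cells; nearly all actives have a fitted effect of over 55% in size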
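HT-1080-NT; 750 cells/well; 5% FBS RPMI; 48 h compound, 37 degrees C; CellTiter-Glo luminescence; curve fitting and curve-class assignment.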
TDP1 cell noCPT = qHTS for Inhibitors of human tyrosyl-DNA phosphodiesterase 1 (TDP1): qHTS in cells in absence of CPT; DT40 Tdp1-/- hTDP1 cells, no CPT, ATP luminescence, 48 h; Potency, µM (highest dose often 46.2 µM), inactives show at the highest dose activity change, negative = growth inhibition, hits mostly inhibitors; 420,000 tested, 15% active; note: potency is the fitted concentration of half-maximal effect; nearly all actives have a fitted effect of over 55% in size
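DT40 Tdp1-/-;hTDP1 cells, no CPT (DMSO vehicle only), 400 cells/well; compounds pin-transferred; ≥48 hr, 37 °C; CellTiter-Glo 30 min RT dark, luminescence read.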
An asterisk follows results filed as active; ? = inconclusive; · = no result given. Only a selection was taken, and hits are over-represented in it overall. Unless noted, calls come from the whole dose curve; as a rule, active = well fitted curve in the direction sought with a large enough effect; inconclusive = small, poorly fitted or top-dose-only effect, or another doubt; inactive = no such curve, though single readings can be large; an effect the other way counts as inactive or inconclusive. Unless noted, % is set by controls: 0 for no effect and ±100 for the full control effect.

SMILES	IL-1B inflam inh	TDP1 cell CPT	ALOX12 inh	HT1080 IDH1KD tx	HT1080NT lethal	TDP1 cell noCPT
C=CCn1c(SCC(=O)NCCOC)nnc1-c1cc2c(s1)CCC(CC)C2 (stereo unspecified)	-19	?	-4%	1%	-1%	18µM*
CCCCCCCCCCS(=O)(=O)N/N=C/c1ccc(O)cc1	?	16µM*	?	?	?	?
COc1ccccc1CN1C[C@@H]2C[C@@H](c3ccc4nsnc4c3)N3CCC[C@@]23C1=O	-19	?	6%	-16%	-19%	23µM*
Cc1ccc2[nH]c(C)c([N+](=O)[O-])c2c1	·	·	1%	·	·	·
CCCCNC(=S)NC1CCC(NC(=S)NCCCC)CC1 (stereo unspecified)	·	·	7%	·	·	·
Cc1ccc(-c2cc(NC(=O)CCl)n(-c3ccccc3)n2)cc1	-99*	-90%	?	?	?	7.3µM*
COC(c1ccc(Cl)cc1)(c1ccc(Cl)cc1)C(Oc1nc(C)cc(C)n1)C(=O)O (stereo unspecified)	36	?	-23%	-9%	-20%	15µM*
COc1cc2nc(C)sc2cc1SC	4	?	0%	8%	4%	?
CCOC(=O)c1cc(-c2ccccc2)sc1NC(=O)c1ccc(OC)cc1	-14	7.3µM*	·	11%	16%	?
Cc1nc(NC2CC2)sc1C(=O)NCCc1ccccc1	·	·	20%	·	·	·
COc1ccc2nc(/C(C#N)=C/c3ccc(-c4cccc(Cl)c4Cl)o3)[nH]c2c1	·	·	-1%	·	·	·
COc1ccc(-c2cc3nc(C)cc(N4CCN(C(=O)c5ccoc5)CC4)n3n2)cc1	?	18µM*	-14%	0%	7%	21µM*
O=C(Cc1cn(Cc2cccc(Cl)c2)c2ccccc12)N1CCCCCC1	-65*	?	-29%	-5%	-10%	?
CC(C)(C)n1ncc2c(=O)n(CC(=O)NCc3ccccc3)cnc21	27	8.2µM*	6%	16µM*	16µM*	6.5µM*
Cc1ccc(NC(=O)c2ccc(Cl)c(NC(=O)c3cccs3)c2)cc1	-14	?	376%	?	?	?
O=C(NCc1ccco1)C12CN(Cc3ccccc3)CC1C(c1cccc([N+](=O)[O-])c1)=NO2 (stereo unspecified)	-25	?	6%	-5%	-2%	18µM*
COc1ccc(NC(=O)c2ccc(Cc3ccc(C)cc3)o2)cc1	-6	?	4%	-8%	-1%	?
COc1ccc(NC(=S)N2CCC(C(=O)c3ccc(OC)cc3)CC2)cc1	7	?	-3%	-24%	-15%	16µM*
NC(=O)CCCn1c(C(=O)c2cc(Cl)c(N)c(Cl)c2)c2ccc(C(F)(F)F)cc2[n+]1[O-]	-16	?	?	0%	0%	18µM*
COc1ccc(NC(=O)c2ccc3c(c2)c(C)c(C)n3Cc2ccc(F)cc2)cc1	·	5.2µM*	0%	·	·	4.6µM*
COc1ccc(-c2csc(Nc3ncccc3C)n2)cc1OC	?	?	?	-12%	-3%	?
CCN=C1S/C(=C\c2cn(C(C)=O)nc2-c2ccccc2)C(=O)N1CC	-4	16µM*	-10%	-3%	21%	?
COCCNC(=S)N/N=C(\C)c1ccc2cc(OC)ccc2c1	-88*	13µM*	35µM*	-25%	-15%	26µM*
CCOC(=O)C1=CCN(S(=O)(=O)c2ccc(C)cc2)C1c1ccc(Cl)cc1 (stereo unspecified)	4	?	0%	?	?	?
